# Laboratory results: PubChem BioAssay (Tox21)
# A number with no mark means an inactive call. Results filed as inconclusive are left out. Where a call stands in place of a potency, no number is given. Active and inactive are the calls of the source. Unless noted, the call rests on the fitted dose curve; in most records, active means well fitted curve in the direction sought with a large enough effect in the repeat runs; inconclusive means weak or mixed curves; inactive means no such curve, though single readings can be large; an effect the other way counts as inactive or inconclusive.
# How the values were obtained:
# [1] = qHTS assay to identify small molecule antagonists of the estrogen receptor alpha (ER-alpha) signaling pathway using the BG1 cell line in the presence of 0.1 nM 17-beta-estradiol - cell viability counter screen (AID 1259241); further: nearly all actives have a fitted effect of over 40% in size
# How it was run: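 Following 5 days in phenol red-free medium with charcoal-stripped serum, VM7Luc4E2 cells received test compounds alongside 0.1 nM 17beta-estradiol (final) at 37C for 22 hr. Live cells were then quantified via protease-substrate fluorescence.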
# [2] = qHTS assay to identify small molecule antagonists of the androgen receptor (AR) signaling pathway using the MDA cell line in the presence of 0.5 nM R1881 - cell viability counter screen (AID 1259242); further: nearly all actives have a fitted effect of over 45% in size
# How it was run: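 Concentration-response screen of compounds for toxicity in MDA-kb2 reporter cells: 16 hr at 37C with 0.5 nM R1881, endpoint live-cell protease fluorescence measured in the reporter wells.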
# [3] = qHTS assay to identify small molecule phospholipidosis (PLD) inducers (AID 1259344; active means well fitted curve in the direction sought with a large enough effect; an effect the other way counts as inactive or inconclusive)
# How it was run: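 Cells (HepG2, 900 per well) attach for 4 h, receive LipidTOX Red and compound together, incubate 24 h at 37 C, are fixed 30 min with paraformaldehyde/Hoechst, then imaged at one site per well.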
# [4] = qHTS assay to identify small molecule HDAC inhibitors (AID 1259364);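 further: wild-type HCT-116 cells with endogenous class I/II HDAC activity; top concentration of the series differs between compounds; nearly all actives have a fitted effect of over 45% in size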
# How it was run: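 Screening used wild-type human colon HCT-116 cells incubated overnight, dosed with compounds for 2 hours, and assayed with a homogeneous luminogenic HDAC I/II reagent for 30 minutes at room temperature.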
# [5] = qHTS assay to identify small molecule HDAC inhibitors - cell viability counter screen (AID 1259365); further: series mostly up to about 92 µM; nearly all actives have a fitted effect of over 50% in size
# How it was run: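 HCT-116 wild-type, overnight attachment; 2hr drug exposure, 37C; CellTiter-Glo luminescent ATP readout after 30min RT.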
# [6] = qHTS assay to identify small molecule agonists of the sonic hedgehog signaling (Shh) pathway - cell viability counter screen (AID 1259366); further: nearly all actives have a fitted effect of over 50% in size; further: potency means the concentration at half of the fitted maximal effect
# How it was run: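 Compounds in DMSO were pin-transferred onto 3T3 Gli1-Luc cells that had settled 4hr; plates then stood 24hr at 37C and 5% CO2. One hour before the end, CellTiter-Fluor was added and fluorescence recorded.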
# [7] = qHTS assay to identify small molecule antagonists of the sonic hedgehog signaling (Shh) pathway - cell viability counter screen (AID 1259367); further: nearly all actives have a fitted effect of over 55% in size; further: potency means the concentration at half of the fitted maximal effect
# How it was run: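 Cytotoxicity was assessed in parallel with Shh reporter activity by measuring live-cell protease fluorescence (CellTiter-Fluor) in NIH/3T3 cells stably carrying Gli1-Luc, treated with compound under conditioned medium stimulation for 23 hr plus 1 hr reagent incubation.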
# [8] = qHTS assay to identify small molecule agonists of the sonic hedgehog signaling (Shh) pathway (AID 1259368; calls by dose curve;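 further: NIH/3T3-derived 3T3Gli1-Luc cells carrying a stable Gli1-driven firefly luciferase reporter; series mostly up to about 92 µM; nearly all actives have a fitted effect of over 15% in size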)
# How it was run: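 Hedgehog pathway agonism scored by increased firefly luciferase luminescence in 3T3Gli1-Luc cells treated 24 hr at 37 C; detection used a 30 min room-temperature reagent incubation.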
# [9] = qHTS assay to identify small molecule antagonists of the sonic hedgehog signaling (Shh) pathway (AID 1259369; calls by dose curve; further: nearly all actives have a fitted effect of over 45% in size; further: potency means the concentration at half of the fitted maximal effect)
# How it was run: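 NIH/3T3 stable Gli1-Luc clone, 2,000 cells/well, 4hr settle; cpd + conditioned medium 24hr; Luc reagent 30min RT; luminescence.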
# [10] = biological target: Estrogen receptor beta (Homo sapiens) (UniProt Q92731); assay: qHTS assay to identify small molecule agonists of the estrogen receptor beta (ER-beta) signaling pathway (AID 1259377; active means well fitted activation curve with a large enough effect in the signal ratio in the repeat runs, not every such curve was filed as active; the % refers to the signal ratio)
# How it was run: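 qHTS in ER-beta-UAS-bla HEK293T cells: 6 hr settling, then 16 hr compound at 37C, then LiveBLAzer substrate 2 h at RT before fluorescence reading.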
# [11] = biological target: Estrogen receptor beta (Homo sapiens) (UniProt Q92731); assay: qHTS assay to identify small molecule antagonists of the estrogen receptor beta (ER-beta) signaling pathway (AID 1259378; active means well fitted inhibition curve with a large enough effect in the signal ratio in the repeat runs, not every such curve was filed as active; the % refers to the signal ratio)
# How it was run: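 ER-beta-UAS-bla HEK293T (GripTite) cells in 2% charcoal-stripped FBS medium were preincubated 6 hr at 37C, dosed with compound, then stimulated with 1 nM E2 (final) for 16 hr; beta-lactamase reporter read by B/G FRET fluorescence after 2 hr substrate loading.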
# [12] = qHTS assay to identify small molecule agonists of the estrogen receptor beta (ER-beta) signaling pathway - cell viability counter screen (AID 1259380); further: nearly all actives have a fitted effect of over 30% in size; further: potency means the concentration at half of the fitted maximal effect
# How it was run: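 Measured: luminescence from CellTiter-Glo after 30 min at room temperature, added to wells already read for the LiveBLAzer FRET reporter (2 hr substrate); ER-beta-UAS-bla HEK293T cells had 16 hr compound treatment at 37C, 5% CO2.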
# [13] = qHTS assay to identify small molecule antagonists of the estrogen receptor beta (ER-beta) signaling pathway - cell viability counter screen (AID 1259382); further: series mostly up to about 92 µM; nearly all actives have a fitted effect of over 55% in size
# How it was run: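 Readout: luminescence, CellTiter-Glo, same wells as bla assay. System: ER-beta-UAS-bla GripTite HEK293T, 2% charcoal-stripped FBS. Exposure: compounds plus 1nM 17-beta-estradiol, 16 hr, 37C.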
# [14] = qHTS assay to identify small molecule agonists or antagonists of the thyroid stimulating hormone receptor (TSHR) signaling pathway - wild type cell line counter screen (AID 1259384; calls by dose curve)
# How it was run: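 Wild-type HEK293 cells were plated 18 h at 37 C/5% CO2, pin-dosed with compound plus Ro20-1724 medium, held 30 min at room temperature, then given cAMP-d2 and anti-cAMP-cryptate; fluorescence was read after 1 h. Fifteen concentrations, triplicate.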
# [15] = biological target: Thyrotropin receptor (Homo sapiens) (UniProt P16473); assay: qHTS assay to identify small molecule antagonists of the thyroid stimulating hormone receptor (TSHR) signaling pathway (AID 1259385; calls by dose curve; further: nearly all actives have a fitted effect of over 20% in size)
# How it was run: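 TSHR-HEK293 cells were plated and held 18 h at 37C/5% CO2, then given compound plus Ro20-1724 and stimulated with TSH at 1.5 ng/mL final. After 30 min at room temperature, cAMP was detected with cAMP-d2/anti-cAMP-cryptate (1 h) by fluorescence.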
# [16] = biological target: Estrogen receptor (Homo sapiens) (UniProt P03372); assay: qHTS assay to identify small molecule antagonists of the estrogen receptor alpha (ER-alpha) signaling pathway using the BG1 cell line in the presence of 0.1 nM 17-beta-estradiol (AID 1259244); further: nearly all actives have a fitted effect of over 50% in size
# How it was run: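 Compounds were tested against 0.1 nM (final) 17beta-estradiol in VM7Luc4E2 cells, which express full-length ER-alpha and an ERE-luciferase reporter; luminescence was recorded following 22 h exposure.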
# [17] = qHTS assay to identify small molecule agonists of the androgen receptor (AR) signaling pathway in the presence of an antagonist - cell viability counter screen (AID 1259379);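 further: MDA-kb2 human breast cancer cells carrying an MMTV luciferase reporter; series mostly up to about 92 µM; nearly all actives have a fitted effect of over 25% in size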
# How it was run: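 MDA-kb2 viability measured by CellTiter-Fluor fluorescence in the same wells as the luciferase signal; nilutamide 3.0uM final; 15-point compound titration; 16 hr at 37C.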
# [18] = biological target: Estrogen receptor (Homo sapiens) (UniProt P03372); assay: qHTS assay to identify small molecule agonists of the estrogen receptor alpha (ER-alpha) signaling pathway in the presence of an antagonist (AID 1259383; calls by dose curve; further: top concentration of the series differs between compounds; nearly all actives have a fitted effect of over 15% in size)
# How it was run: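 Quantitative HTS confirmation: compounds titrated at 15 concentrations onto estrogen-deprived VM7Luc4E2 cells carrying a four-ERE luciferase construct, with ICI-182,780 present at 10.0nM final. Signal is luminescence after 22hr exposure.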
# Sequence of Estrogen receptor beta (Homo sapiens) (Q92731 whole entry, looked up): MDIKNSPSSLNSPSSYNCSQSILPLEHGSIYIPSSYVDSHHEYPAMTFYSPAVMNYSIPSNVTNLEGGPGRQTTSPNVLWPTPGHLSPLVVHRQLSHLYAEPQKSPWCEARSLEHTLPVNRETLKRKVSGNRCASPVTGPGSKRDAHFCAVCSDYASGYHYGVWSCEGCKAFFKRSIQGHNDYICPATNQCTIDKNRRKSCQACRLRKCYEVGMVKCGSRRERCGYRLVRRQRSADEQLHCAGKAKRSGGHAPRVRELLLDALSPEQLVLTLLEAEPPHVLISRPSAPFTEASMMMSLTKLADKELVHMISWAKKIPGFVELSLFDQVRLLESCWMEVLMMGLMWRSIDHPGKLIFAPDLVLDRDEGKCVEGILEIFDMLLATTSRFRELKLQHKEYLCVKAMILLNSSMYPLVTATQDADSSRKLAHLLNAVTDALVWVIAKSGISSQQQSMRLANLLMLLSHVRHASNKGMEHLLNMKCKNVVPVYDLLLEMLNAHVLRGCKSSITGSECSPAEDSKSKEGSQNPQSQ
# Sequence of Estrogen receptor (Homo sapiens) (P03372 whole entry, looked up): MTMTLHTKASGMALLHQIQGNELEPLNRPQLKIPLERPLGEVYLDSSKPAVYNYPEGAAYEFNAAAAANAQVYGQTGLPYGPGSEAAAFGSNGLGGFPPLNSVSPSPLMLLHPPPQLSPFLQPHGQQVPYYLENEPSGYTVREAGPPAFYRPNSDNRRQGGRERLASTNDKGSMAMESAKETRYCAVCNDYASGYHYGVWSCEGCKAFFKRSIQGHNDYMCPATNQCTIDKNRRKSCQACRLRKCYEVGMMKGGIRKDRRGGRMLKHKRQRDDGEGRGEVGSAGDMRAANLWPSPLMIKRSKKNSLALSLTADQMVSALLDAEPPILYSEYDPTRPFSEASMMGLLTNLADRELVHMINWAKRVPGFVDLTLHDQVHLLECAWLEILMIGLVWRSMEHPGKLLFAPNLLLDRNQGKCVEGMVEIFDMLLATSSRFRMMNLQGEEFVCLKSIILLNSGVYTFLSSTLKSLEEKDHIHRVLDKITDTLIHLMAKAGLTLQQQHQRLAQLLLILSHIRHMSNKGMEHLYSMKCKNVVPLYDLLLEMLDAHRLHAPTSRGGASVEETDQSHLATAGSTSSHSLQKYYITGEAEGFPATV
# Sequence of Thyrotropin receptor (Homo sapiens) (P16473 whole entry, looked up): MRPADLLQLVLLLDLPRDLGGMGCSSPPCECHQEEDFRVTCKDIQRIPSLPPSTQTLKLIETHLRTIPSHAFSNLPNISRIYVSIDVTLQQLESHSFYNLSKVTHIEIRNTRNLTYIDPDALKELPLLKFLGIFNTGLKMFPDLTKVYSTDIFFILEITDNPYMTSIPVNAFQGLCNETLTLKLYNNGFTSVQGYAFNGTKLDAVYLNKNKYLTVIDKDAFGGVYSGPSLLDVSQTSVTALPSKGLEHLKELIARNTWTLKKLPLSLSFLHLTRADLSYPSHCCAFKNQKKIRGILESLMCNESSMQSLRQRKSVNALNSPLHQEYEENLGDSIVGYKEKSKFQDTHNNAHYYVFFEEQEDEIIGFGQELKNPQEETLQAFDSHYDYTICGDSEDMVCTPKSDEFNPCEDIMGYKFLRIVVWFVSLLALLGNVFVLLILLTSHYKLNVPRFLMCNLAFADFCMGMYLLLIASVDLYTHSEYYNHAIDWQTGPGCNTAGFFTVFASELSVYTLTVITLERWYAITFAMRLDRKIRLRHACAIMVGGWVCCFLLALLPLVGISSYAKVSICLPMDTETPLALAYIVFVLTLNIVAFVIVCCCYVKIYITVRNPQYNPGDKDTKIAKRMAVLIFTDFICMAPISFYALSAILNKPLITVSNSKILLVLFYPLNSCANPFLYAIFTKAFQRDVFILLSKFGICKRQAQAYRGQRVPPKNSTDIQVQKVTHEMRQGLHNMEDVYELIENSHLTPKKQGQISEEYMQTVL
SMILES,Potency [1],Potency [2],Potency [3],Potency [4],outcome [5],Potency [6],Potency [7],outcome [8],Potency [9],Potency [10],Potency [11],Potency [12],Potency [13],Potency [14],Potency [15],Potency [16],Potency [17],Potency [18]
CC(C)(C)C(=O)OCOP(=O)(COCCn1cnc2c(N)ncnc21)OCOC(=O)C(C)(C)C,inactive,inactive,inactive,inactive,inactive,10.6 µM (active),9.44 µM (active),inactive,2.98 µM (active),inactive,inactive,9.44 µM (active),inactive,inactive,inactive,–,–,–
C#CCOC(=O)[C@@H](C)Oc1ccc(Oc2ncc(Cl)cc2F)cc1,inactive,inactive,–,–,inactive,inactive,inactive,inactive,inactive,inactive,–,–,inactive,inactive,inactive,inactive,inactive,inactive
CC1CCc2cc(F)cc3c(=O)c(C(=O)O)cn1c23 (stereo unspecified),inactive,inactive,inactive,inactive,inactive,inactive,inactive,inactive,inactive,inactive,–,inactive,inactive,inactive,inactive,–,–,–
c1ccc(CNCc2ccccc2)cc1,inactive,inactive,–,–,inactive,inactive,inactive,inactive,inactive,inactive,inactive,inactive,inactive,inactive,inactive,inactive,inactive,inactive
O=c1c2ccccc2nnn1CCl,inactive,inactive,–,–,inactive,inactive,inactive,inactive,inactive,–,inactive,inactive,inactive,inactive,inactive,inactive,inactive,inactive
Cc1ccc(C(N)=O)cc1N,inactive,inactive,–,–,inactive,inactive,inactive,inactive,inactive,–,inactive,inactive,inactive,inactive,inactive,inactive,inactive,inactive
O=C1[C@H](CC[C@H](O)c2ccc(F)cc2)[C@@H](c2ccc(O)cc2)N1c1ccc(F)cc1,inactive,inactive,inactive,inactive,inactive,inactive,inactive,inactive,inactive,inactive,–,inactive,inactive,inactive,inactive,–,inactive,inactive
NCCCOCCOCCOCCCN,inactive,inactive,–,inactive,inactive,–,inactive,inactive,–,–,–,15.4 µM (active),–,inactive,inactive,inactive,–,inactive
